The test deals with E. coli BW25113 micFp lux reporter. Kind of test: promoter activity interaction Z-score (Lux/OD deviation from empty-vector control); higher = stronger promoter induction by the compound. As to the method:
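E. coli BW25113 (wild type or ΔmarA/ΔsoxS/Δrob) carrying pTU175 luxCDABE promoter reporters was grown in LB in 384-well plates at 37°C with each of 94 compounds at 4 two-fold concentrations, in biological duplicates. Luminescence and OD600 were read every 30 min for 12 h and integrated as AUC over 8 h (0-8 h WT, 1-9 h mutants). Lux AUC was divided by OD AUC; the interaction score is the residual of a Huber robust fit of each promoter against the empty-vector control, then Z-transformed per promoter.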

± gives the standard deviation of the averaged measurements.

Regarding `Cc1c(N)nc([C@H](CC(N)=O)NC[C@H](N)C(N)=O)nc1C(=O)N[C@H](C(=O)N[C@H](C)[C@@H](O)[C@H](C)C(=O)N[C@H](C(=O)NCCc1nc(-c2nc(C(=O)NCCC[S+](C)C)cs2)cs1)[C@@H](C)O)[C@@H](OC1OC(CO)C(O)C(O)C1OC1OC(CO)C(O)C(OC(N)=O)C1O)c1cnc[nH]1` (stereo partly drawn) [Bleomycin], the “promoter activity interaction Z-score” value runs as follows: (0.038 µg/ml, genetic background: wild type) -0.542 ± 0.065; (0.038 µg/ml, genetic background: ΔmarA) -0.018 ± 0.18; (0.038 µg/ml, genetic background: Δrob) -0.0145 ± 0.17; (0.038 µg/ml, genetic background: ΔsoxS) -0.239 ± 0.3; (0.076 µg/ml, genetic background: wild type) -0.384 ± 0.099; (0.076 µg/ml, genetic background: ΔmarA) -0.0986 ± 0.079. Besides, the “promoter activity interaction Z-score” value (0.076 µg/ml, genetic background: Δrob) is -0.0358 ± 0.11; the “promoter activity interaction Z-score” value (0.076 µg/ml, genetic background: ΔsoxS) was -0.0314 ± 0.21; the “promoter activity interaction Z-score” value (0.15 µg/ml, genetic background: wild type) is -0.758 ± 0.17; the “promoter activity interaction Z-score” value (0.15 µg/ml, genetic background: ΔmarA) stood at 0.0263 ± 0.051; the “promoter activity interaction Z-score” value (0.15 µg/ml, genetic background: Δrob) was found to be 0.317 ± 0.023; the “promoter activity interaction Z-score” value (0.15 µg/ml, genetic background: ΔsoxS) was -0.34 ± 0.014. Besides, the “promoter activity interaction Z-score” value (0.3 µg/ml, genetic background: wild type) is -0.844 ± 0.18; the “promoter activity interaction Z-score” value (0.3 µg/ml, genetic background: ΔmarA) was -0.0349; the “promoter activity interaction Z-score” value (0.3 µg/ml, genetic background: Δrob) is -0.227 ± 0.59; the “promoter activity interaction Z-score” value (0.3 µg/ml, genetic background: ΔsoxS) was -1.55.
With `CC(=O)N[C@H]1[C@@H](O[C@@H]2O[C@H](CC(O)[C@H]3O[C@@H](n4ccc(=O)[nH]c4=O)[C@H](O)[C@@H]3O)[C@H](O)[C@H](O)[C@H]2NC(=O)/C=C/CC(C)C)O[C@H](CO)[C@@H](N)[C@@H]1O` (stereo partly drawn) [Tunicamycin], the “promoter activity interaction Z-score” value was 0.395 ± 0.012 (2.6 µg/ml, genetic background: wild type); 0.0327 ± 0.17 (2.6 µg/ml, genetic background: ΔmarA); 0.0339 ± 0.11 (2.6 µg/ml, genetic background: Δrob); 0.164 ± 0.031 (2.6 µg/ml, genetic background: ΔsoxS); 0.157 ± 0.33 (5.3 µg/ml, genetic background: wild type); -0.0548 ± 0.095 (5.3 µg/ml, genetic background: ΔmarA). Further, the “promoter activity interaction Z-score” value (5.3 µg/ml, genetic background: Δrob) was determined as 0.115 ± 0.13; the “promoter activity interaction Z-score” value (5.3 µg/ml, genetic background: ΔsoxS) was -0.136 ± 0.086; the “promoter activity interaction Z-score” value (10.6 µg/ml, genetic background: wild type) is -0.104 ± 0.25; the “promoter activity interaction Z-score” value (10.6 µg/ml, genetic background: ΔmarA) turned out to be 0.0656 ± 0.17; the “promoter activity interaction Z-score” value (10.6 µg/ml, genetic background: Δrob) was found to be 0.0163 ± 0.13; the “promoter activity interaction Z-score” value (10.6 µg/ml, genetic background: ΔsoxS) is -0.276 ± 0.12. The “promoter activity interaction Z-score” value reads like this: (21.1 µg/ml, genetic background: wild type) -0.663 ± 0.012; (21.1 µg/ml, genetic background: ΔmarA) -0.0908 ± 0.024; (21.1 µg/ml, genetic background: Δrob) -0.359 ± 0.073; (21.1 µg/ml, genetic background: ΔsoxS) -0.569 ± 0.028.
Consider `C[C@]12CC[C@H]3[C@@H](CCC4=CC(=O)CC[C@@]43C)[C@@H]1CC[C@@H]2O` [Testosterone], for which the “promoter activity interaction Z-score” value runs as follows: (18 µg/ml, genetic background: wild type) -0.197 ± 0.0038; (18 µg/ml, genetic background: ΔmarA) 0.0474 ± 0.038; (18 µg/ml, genetic background: Δrob) -0.0298 ± 0.091; (18 µg/ml, genetic background: ΔsoxS) 0.319 ± 0.18; (36.1 µg/ml, genetic background: wild type) -0.14 ± 0.34; (36.1 µg/ml, genetic background: ΔmarA) 0.094 ± 0.098. Besides, the “promoter activity interaction Z-score” value was -0.000736 ± 0.15 (36.1 µg/ml, genetic background: Δrob); -0.0287 ± 0.15 (36.1 µg/ml, genetic background: ΔsoxS); 0.142 ± 0.26 (72.1 µg/ml, genetic background: wild type); 0.527 ± 0.063 (72.1 µg/ml, genetic background: ΔmarA); 0.174 ± 0.16 (72.1 µg/ml, genetic background: Δrob); 0.257 ± 0.41 (72.1 µg/ml, genetic background: ΔsoxS). Besides, the “promoter activity interaction Z-score” value came out at 0.181 ± 0.03 (144.2 µg/ml, genetic background: wild type); 0.196 ± 0.089 (144.2 µg/ml, genetic background: ΔmarA); 0.202 ± 0.074 (144.2 µg/ml, genetic background: Δrob); 0.625 ± 0.45 (144.2 µg/ml, genetic background: ΔsoxS).

Values taken from the supplement of paper PMC12282887.
